Assay results taken from PubChem BioAssay (NCI).
Compounds without any hit were thinned out: in the full panel of roughly 83,000, 20% have a hit.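 48-hour exposure, single concentration, 96-well plates; percent growth endpoint where 0 means no net growth. Active: below 10.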 The source made the active and inactive calls.

Tests used:
Assay in all cases: NCI-60 one-dose screen, 48 h (100 = growth as untreated, 0 = no growth, -100 = all killed)
Conditions in all cases: 10 µM unless noted
DU-145 prostate = test system: DU-145 prostate
K-562 leukemia = test system: K-562 leukemia
MALME-3M melanoma = test system: MALME-3M melanoma
MDA-MB-231 breast = test system: MDA-MB-231 breast
RXF 393 renal = test system: RXF 393 renal
SF-268 CNS = test system: SF-268 CNS
SF-295 CNS = test system: SF-295 CNS
SF-539 CNS = test system: SF-539 CNS
UACC-257 melanoma = test system: UACC-257 melanoma
M14 melanoma = test system: M14 melanoma

Measured: growth

COc1cc2cc(C(=O)N3C[C@@H](CCl)c4c3cc(OC(=O)N(C)CCSSCCN3CCOCC3)c3ccccc43)[nH]c2c(OC)c1OC
active: DU-145 prostate -10.3% | K-562 leukemia 2.13% | MALME-3M melanoma -83.7% | MDA-MB-231 breast -20.2% | RXF 393 renal -86.6% | SF-268 CNS 0.895% | SF-295 CNS -11.3% | SF-539 CNS -72% | UACC-257 melanoma -8.65% | M14 melanoma -81.4%

COc1ccc(-c2nc3ccccc3n2CC(=O)N=Nc2c(O)[nH]c3ccc(OC)cc23)cc1
inactive: K-562 leukemia 32.5% | MALME-3M melanoma 30.6% | MDA-MB-231 breast 66.5% | RXF 393 renal 10.6% | SF-268 CNS 77.5% | SF-295 CNS 104% | UACC-257 melanoma 60.8% | M14 melanoma 64.5%
active: DU-145 prostate 3.7% | SF-539 CNS -34.7%

O=CNc1cccc(-n2cnc3cc(-c4ccc(O)cc4)ccc32)c1
active: SF-539 CNS -6.56%
inactive: DU-145 prostate 43.7% | K-562 leukemia 12.2% | MALME-3M melanoma 42.8% | MDA-MB-231 breast 55.3% | RXF 393 renal 11% | SF-268 CNS 40.7% | SF-295 CNS 25.5% | UACC-257 melanoma 84.7% | M14 melanoma 57.2%

COc1cc(C2CC(c3cc(OC)c(OC)c(OC)c3)=Nc3c(N)nc(N)nc3N2)ccc1Oc1nc(Nc2ccc(F)cc2)nc(N(C)C)n1 (stereo not given)
inactive: DU-145 prostate 70.7% | K-562 leukemia 15.1% | MALME-3M melanoma 78.6% | MDA-MB-231 breast 24.6% | RXF 393 renal 26.5% | SF-268 CNS 63.5% | SF-295 CNS 61.3% | SF-539 CNS 62% | UACC-257 melanoma 58.9% | M14 melanoma 66.5%

FC(F)(F)c1cc2c(Cl)ncnc2n1CCC1CCOCC1
active: DU-145 prostate -99.6% | K-562 leukemia -26.3% | MDA-MB-231 breast 0.4% | SF-268 CNS -71.1% | M14 melanoma -83.5%
inactive: MALME-3M melanoma 79.2% | RXF 393 renal 57.8% | SF-295 CNS 70.8% | SF-539 CNS 70.8% | UACC-257 melanoma 37.6%

O=C(Nc1ccc(Cl)c(C(F)(F)F)c1)N1CCN(c2cc(-c3cn(-c4ccccc4)nc3-c3cccc(O)c3)ccn2)CC1
active: MALME-3M melanoma -31.4% | MDA-MB-231 breast -48.6% | RXF 393 renal -35.4% | SF-268 CNS 2.35% | SF-295 CNS -37.2% | SF-539 CNS 7.9% | UACC-257 melanoma -16.6% | M14 melanoma -19.3%
inactive: DU-145 prostate 22.5% | K-562 leukemia 14.8%

N#C/C(=C/c1ccc([N+](=O)[O-])cc1)c1nnc(NC(=O)c2ccc(-n3c(=O)[nH]c4ccccc4c3=O)cc2)s1
inactive: DU-145 prostate 83.1% | K-562 leukemia 103% | MALME-3M melanoma 91.6% | MDA-MB-231 breast 89.5% | RXF 393 renal 87.9% | SF-268 CNS 110% | SF-295 CNS 100% | SF-539 CNS 93.6% | UACC-257 melanoma 105% | M14 melanoma 120%

C/C(=N/O)c1ccc(NC(=O)CSc2nnc(-c3ccc4nc(-c5ccc(Cl)cc5)[nH]c4c3)o2)cc1
active: MALME-3M melanoma -4.58% | RXF 393 renal -40.6%
inactive: DU-145 prostate 44.3% | K-562 leukemia 19.4% | MDA-MB-231 breast 36% | SF-268 CNS 70.8% | SF-295 CNS 97.6% | SF-539 CNS 43% | UACC-257 melanoma 97.4% | M14 melanoma 22.2%

COc1ccc(C(=O)/C=C/c2ccc3c(c2)OCCO3)cc1S(N)(=O)=O
inactive: DU-145 prostate 44.7% | K-562 leukemia 16.7% | MALME-3M melanoma 88.3% | MDA-MB-231 breast 86.5% | RXF 393 renal 88.5% | SF-268 CNS 111% | SF-295 CNS 79.5% | SF-539 CNS 44.9% | UACC-257 melanoma 77.9% | M14 melanoma 89.7%

Cc1ccccc1NC(=O)c1cccc(NC(=O)CCl)c1
inactive: DU-145 prostate 69.4% | K-562 leukemia 28.1% | MALME-3M melanoma 79.6% | MDA-MB-231 breast 49.7% | RXF 393 renal 49.7% | SF-268 CNS 60.1% | SF-295 CNS 38.4% | SF-539 CNS 51.3% | UACC-257 melanoma 47.5% | M14 melanoma 50.5%

Nc1nc2cc(-c3ccc4ncnc(NCc5ccccc5)c4c3)ccc2o1
inactive: DU-145 prostate 15.9% | K-562 leukemia 25.9% | SF-268 CNS 25% | UACC-257 melanoma 68.4% | M14 melanoma 22.4%
active: MALME-3M melanoma -23.8% | MDA-MB-231 breast -48.8% | RXF 393 renal -75.6% | SF-295 CNS -42.3% | SF-539 CNS -86.5%

O=C(Cc1c(-c2cccc([N+](=O)[O-])c2)n(-c2ncnc3c2c(-c2ccccc2)c(-c2ccccc2)n3Cc2ccccc2)[nH]c1=O)c1ccc(Cl)c(Cl)c1
inactive: DU-145 prostate 51% | K-562 leukemia 17.6% | MDA-MB-231 breast 37.4% | RXF 393 renal 44.9% | SF-268 CNS 62.3% | SF-295 CNS 12.2% | SF-539 CNS 60.7% | UACC-257 melanoma 30.9% | M14 melanoma 32.6%
active: MALME-3M melanoma -3.97%

COc1cccc2nc(Nc3cccc(NC(=O)c4ccc(CN5CCN(C)CC5)c(C(F)(F)F)c4)c3)ccc12
active: DU-145 prostate -83.5% | K-562 leukemia 2.54% | MALME-3M melanoma -96.4% | MDA-MB-231 breast -97.9% | RXF 393 renal -98.5% | SF-268 CNS -54.4% | SF-295 CNS -95.1% | SF-539 CNS -100% | UACC-257 melanoma -83.1% | M14 melanoma -85.2%

O=C(CSc1nnc(-c2ccc(-c3nc4ccccc4[nH]3)cc2)o1)Nc1ccc(Br)cc1
active: MDA-MB-231 breast -29.1% | RXF 393 renal -62% | SF-539 CNS -89.8% | M14 melanoma -0.614%
inactive: DU-145 prostate 13.8% | K-562 leukemia 11% | MALME-3M melanoma 31.9% | SF-268 CNS 48.7% | SF-295 CNS 53.8% | UACC-257 melanoma 61.9%

O=C1Nc2cc(-c3ccc(NS(=O)(=O)c4ccc(F)c(Cl)c4)cc3)ccc2/C1=C/c1ccc[nH]1
inactive: DU-145 prostate 20% | K-562 leukemia 17.3% | MALME-3M melanoma 50.3% | RXF 393 renal 29.5% | SF-268 CNS 60.1% | SF-295 CNS 53.6% | UACC-257 melanoma 29.7% | M14 melanoma 48.4%
active: MDA-MB-231 breast -6.71% | SF-539 CNS -34.8%

Cc1ccc(N=Nc2c(N)nn3c(-c4cc5ccccc5oc4=O)ccnc23)cc1
active: RXF 393 renal 7.4% | SF-539 CNS -3.24%
inactive: DU-145 prostate 43.7% | K-562 leukemia 40.7% | MALME-3M melanoma 67.1% | MDA-MB-231 breast 30.7% | SF-268 CNS 56.8% | SF-295 CNS 57.4% | UACC-257 melanoma 90.3% | M14 melanoma 46.6%

O=C(N/N=C/c1ccc(Cl)o1)c1[nH]c2ccc(Br)cc2c1-c1ccccc1
inactive: UACC-257 melanoma 17%
active: DU-145 prostate -49.1% | K-562 leukemia 8.31% | MALME-3M melanoma 2.82% | MDA-MB-231 breast -69.9% | RXF 393 renal -62.6% | SF-268 CNS 3.21% | SF-295 CNS -19.3% | SF-539 CNS -97.2% | M14 melanoma -3.48%

CC1=NN(C2=NC(=O)C(CC(=O)Nc3ccccc3C(F)(F)F)S2)C(c2ccc(N(C)C)cc2)C1 (stereo not given)
inactive: DU-145 prostate 63.6% | K-562 leukemia 28.3% | MALME-3M melanoma 61.8% | MDA-MB-231 breast 66% | RXF 393 renal 11.6% | SF-268 CNS 47.4% | SF-295 CNS 41.3% | SF-539 CNS 40.2% | UACC-257 melanoma 58.1% | M14 melanoma 47.7%

C/C(=N/O)c1ccc(NC(=O)CSc2nnc(-c3ccc(-c4nc5ccc(Cl)cc5[nH]4)cc3)o2)cc1
inactive: K-562 leukemia 14.9% | SF-268 CNS 17.6%
active: DU-145 prostate -13.6% | MALME-3M melanoma -80.8% | MDA-MB-231 breast -96.5% | RXF 393 renal -71.5% | SF-295 CNS -16.4% | SF-539 CNS -100% | UACC-257 melanoma -36.9% | M14 melanoma -62.7%

Cc1ccc(C(=O)Nc2cccc(C(=O)NC(=S)Nc3ccc(S(N)(=O)=O)cc3)c2)cc1
inactive: DU-145 prostate 77.3% | K-562 leukemia 71.2% | MALME-3M melanoma 59.8% | MDA-MB-231 breast 81.3% | RXF 393 renal 46.4% | SF-268 CNS 61.4% | SF-295 CNS 60.3% | SF-539 CNS 76.4% | UACC-257 melanoma 79.1% | M14 melanoma 83.7%

S=C(NCCc1ccccc1)Nc1ccc(OCc2nc3ccc(Cl)cc3[nH]2)cc1
active: MDA-MB-231 breast 9.6% | RXF 393 renal -12.6%
inactive: DU-145 prostate 37.3% | K-562 leukemia 10.1% | MALME-3M melanoma 56.5% | SF-268 CNS 52.8% | SF-295 CNS 60.4% | SF-539 CNS 17.8% | UACC-257 melanoma 74.1% | M14 melanoma 46.7%

Cc1cc(C2(c3cc(C)c(OCC(O)CNc4c(C)n(C)n(-c5ccccc5)c4=O)cc3C(C)C)OC(=O)c3ccccc32)c(C(C)C)cc1OCC(O)CNc1c(C)n(C)n(-c2ccccc2)c1=O (stereo not given)
inactive: DU-145 prostate 50.7% | MALME-3M melanoma 26.3% | SF-268 CNS 32.6% | SF-295 CNS 24% | SF-539 CNS 38.9% | UACC-257 melanoma 27.5% | M14 melanoma 29.2%
active: K-562 leukemia 4.53% | MDA-MB-231 breast -36.5% | RXF 393 renal 1.98%

O=C(Cn1c(-c2ccccc2)nc2ccccc21)N=Nc1c(O)[nH]c2ccc(Cl)cc12
active: DU-145 prostate 6.32% | MALME-3M melanoma 5.8% | MDA-MB-231 breast -42% | RXF 393 renal -63.8% | SF-268 CNS 7.18% | SF-295 CNS -40% | SF-539 CNS -46.6%
inactive: K-562 leukemia 10.6% | UACC-257 melanoma 36.5% | M14 melanoma 14.9%

Cc1ccc(C2CC(c3ccc(NC(=O)Nc4ccccc4)cc3)=NN2c2ccc(S(C)(=O)=O)cc2)cc1 (stereo not given)
active: DU-145 prostate 3.25% | MALME-3M melanoma -25.1% | MDA-MB-231 breast -70.1% | RXF 393 renal -78.9% | SF-268 CNS 9.34% | SF-295 CNS -20.3% | SF-539 CNS -97% | M14 melanoma -44.8%
inactive: K-562 leukemia 13.1% | UACC-257 melanoma 34.3%
